Source: PubChem BioAssay AID463173 (ICCB-Longwood Screening Facility, Harvard Medical School, 2010)
Out of some 52,000 compounds screened, about 4,300 (8.3%) were called active. For the sample, actives were picked, then their nearest neighbours and some compounds at random. Values without a mark were called inactive. Rule as the data show it: active = survival mostly below about 52% (no sharp cut-off); inactive = mostly above about 56%.

What follows are compounds tested on DeltatarO mutant (assay: growth inhibition of S. aureus wild type versus tarO mutant, primary screen, teichoic acid synthesis inhibitors, RN4220, OD600 (AID 463173)). Details: OD600, 18 h, active compounds read low, screened at 18.75 µg/mL (by protocol).

| Structure (SMILES) | survival |
| --- | --- |
| Cc1nnc(Nc2ccc(C(=O)O)cc2)[nH]c1=O | 108% |
| CCOc1ccc(C(=O)c2cn(Cc3ccccc3)c3c(F)cc(F)cc3c2=O)cc1 | 78% |
| Cc1cccc(CC(=O)Nc2cccc(-c3nc4cccnc4s3)c2)c1 | 93% |
| COc1ccc(Cn2c(C(=O)O)c(CNCc3cccs3)c3ccc(C)cc32)cc1 | 89% |
| Cc1cc(Br)ccc1NC(=O)CN1C(=O)c2cccnc2Sc2ccccc21 | 90% |
| CC(Oc1ccccc1)C(=O)Nc1ccccc1C(=O)OCc1cc(=O)n2nc(C(C)C)sc2n1 (stereo not given) | 83% |
| CN(Cc1ccco1)S(=O)(=O)c1nnc(NC(=O)c2ccccc2Cl)s1 | 76% |
| Cc1ccc(OCC(=O)Nc2nonc2-c2ccc(Br)cc2)cc1 | 75% |
| Cc1cc(C)c2sc(N(Cc3cccnc3)C(=O)CCOc3ccccc3)nc2c1 | 115% |
| Cc1ccc2c(c1)nc(SCC(O)c1ccc(Br)cc1)n2C (stereo not given) | 70% |
| Cc1ccc(CNC(=O)CSc2ncc(S(=O)(=O)c3ccc(Br)cc3)c(=O)[nH]2)cc1 | 125% |
| CCOCN(C(=O)Cn1c(C(C)O)nc2ccccc21)c1c(C)cccc1CC (stereo not given) | 83% |
| CCOC(=O)c1c(NC(=O)c2cc(-c3ccc(OC)c(OC)c3)on2)sc(C)c1C | 42% (active) |
| CC(C)(C)OC(=O)N1CCC(c2c(C(=O)NC3CCN(Cc4ccccc4)CC3)cnn2-c2ccc(F)cc2F)CC1 | -2% (active) |
| CCCCN(Cc1ccccc1)S(=O)(=O)c1ccc2c(c1)CC(C)N2C(=O)CC (stereo not given) | 99% |
| O=C(CCC1N=C2c3ccccc3N=C(SCc3ccc(Cl)cc3)N2C1=O)N1CCN(c2ccccc2)CC1 (stereo not given) | 91% |
| COc1ccc2cc(CNc3ccccc3)c(=O)n(CC(=O)Nc3ccc(C)cc3C)c2c1 | 0% (active) |
| COc1ccccc1N1CCN(C(=O)C2CCCN(S(=O)(=O)c3ccc4c(c3)CCCN4C(C)=O)C2)CC1 (stereo not given) | 88% |
| CCc1nnc(NC(=O)c2cc(=O)c3cc(C)ccc3o2)s1 | 79% |
| Cc1oc2ccc(O)c(CN3CCN(Cc4ccccc4)CC3)c2c1C(=O)Nc1ccccc1 | 68% |
| COc1ccc(-c2nn(-c3cccc(F)c3)c3c2cnc2cc(OC)c(OC)cc23)cc1 | 67% |
| Cc1ccc(-n2nc(C)c3c(C(=O)NCCc4ccccc4)cc(C)nc32)cc1 | 70% |
| O=C1C2C3c4ccccc4C(c4ccccc43)C2C(=O)N1Cc1ccccn1 (stereo not given) | 83% |

| Structure (SMILES) | survival |
| --- | --- |
| CN(C)c1ccc(-c2nc3ccccn3c2NC2CCCC2)cc1 | 83% |
| COc1ccc(CCn2c(=O)c3cccnc3n(CC(=O)Nc3c(C)cccc3C)c2=O)cc1OC | 90% |
| Cc1nc(-c2ccc(S(=O)(=O)N3CCN(c4cccc(Cl)c4)CC3)cc2)co1 | 91% |
| Cc1ccc(S(=O)(=O)Nc2nc3c(s2)C(=O)CC(C)(C)C3)cc1 | 91% |
| Cc1nn2c(C)c(C(=O)N3CCN(c4ccccc4F)CC3)cnc2c1-c1ccc(F)cc1 | 88% |
| COc1ccc(N2CCN(C(=O)Nc3ccc(Cl)cc3)CC2)cc1 | 168% |
| CCCCN1C(=O)C(O)(c2c(C)[nH]c3ccccc23)c2cc(Br)ccc21 (stereo not given) | 27% (active) |
| CCOC(=O)c1cnc2cc(C(F)(F)F)ccc2c1Nc1ccc(F)cc1F | 2% (active) |
| O=C(CC1CCCCC1)Nc1ccccn1 | 73% |
| Cc1ccc(NC(=O)c2c(C)oc3ccc(O)c(CN(C)Cc4ccccc4)c23)c(C)c1 | 73% |
| COc1ccc(S(=O)(=O)NCCc2sc3nc(-c4ccc(C)cc4)nn3c2C)cc1F | 72% |
| COC(=O)c1ccccc1NC(=O)c1nc(S(=O)(=O)Cc2cccc(C)c2)ncc1Cl | 39% (active) |
| CCC(C)(C)NC(=O)C1CCN(S(=O)(=O)c2c(C)noc2/C=C/c2ccc(C)cc2)CC1 | 52% (active) |
| COc1ccccc1NC(=O)c1c(NC(=O)c2ccccc2Cl)sc2c1CCC2 | 78% |
| NC(=O)Cn1c(-c2nonc2N)nc2ccccc21 | 62% (active) |
| COc1ccc(-n2ccnc(NCCc3ccc(S(N)(=O)=O)cc3)c2=O)cc1 | 66% |
| O=S(=O)(NCc1ccco1)c1cccc(S(=O)(=O)N2CCCCC2)c1 | 90% |
| Cc1cc(Cl)ccc1NC(=O)CS(=O)(=O)c1cccc2nsnc12 | 125% |
| COc1ccc(NC(=O)CSc2nc(-c3ccccc3)cc(-c3cc(OC)c(OC)c(OC)c3)c2C#N)c(OC)c1 | 54% |
| CCc1cc2c(cc3c(=O)n(CC(=O)NC4CCC(C)CC4)nc(CC)n32)s1 (stereo not given) | 115% |
| O=C(Nc1nnc(S(=O)(=O)N2CCCCCC2)s1)c1cccc(Br)c1 | 9% (active) |
| COc1ccc(CCNC(=O)C2COc3ccccc3O2)cc1 (stereo not given) | 89% |
